Assay outcomes: PubChem, National Center for Advancing Translational Sciences (NCATS)
Shown are actives, neighbours in structure and some others; about 14% of the full set was active somewhere.
HCMV inh – qHTS Assay for inhibitors of the human cytomegalovirus (HCMV). AID 1259415, 2018. HFF cells, HCMV-luciferase reporter, 72 h; stronger effect = lower value. 410,000 compounds, 4.5% hits. activity change, negative = inhibition, % at 57.5 µM; in the data active means activity change below about -60%; inconclusive means no clear call, values can overlap the other calls; inactive means above about -39%
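Two compound doses tested in HFFs infected with HCMV-luciferase, MOI 1 PFU/cell, 72 h at 37C. Lysate luminescence read with OneGlo; data normalized against buffer-only and 10uM Salinomycin inhibitor controls.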
Pf growth 96h – Primary qHTS for delayed death inhibitors of the malarial parasite plastid, 96 hour incubation. P. falciparum luciferase reporter growth, 96 h. Potency, µM (series often up to 28.7 µM), for the others: at the highest dose activity change, negative = inhibition, hits mostly inhibitors. AID 504834, 2011. 320,000 compounds, 6.9% hits; further: potency means the concentration at half of the fitted maximal effect
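P. falciparum expressing integrated firefly luciferase, in erythrocytes at 2% hematocrit, 0.05% parasitemia, incubated with compounds 96 h at 37 C, 5% CO2. Growth inhibition read as loss of luminescence; two-generation exposure targets delayed-death apicoplast inhibitors.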
Giardia FBPA inh-1 – qHTS Assay for Inhibitors of Fructose-1,6-bisphosphate Aldolase from Giardia Lamblia. 290,000 compounds, 0.71% hits. purified Giardia FBPA. Potency, µM (titrated, usually from 59.6 µM), for inactives: top-dose activity, negative = inhibition, hits mostly inhibitors. A8B2U2; further: potency means the concentration at half of the fitted maximal effect; nearly all actives have a fitted effect of over 55% in size
Target sequence (A8B2U2 whole entry, looked up): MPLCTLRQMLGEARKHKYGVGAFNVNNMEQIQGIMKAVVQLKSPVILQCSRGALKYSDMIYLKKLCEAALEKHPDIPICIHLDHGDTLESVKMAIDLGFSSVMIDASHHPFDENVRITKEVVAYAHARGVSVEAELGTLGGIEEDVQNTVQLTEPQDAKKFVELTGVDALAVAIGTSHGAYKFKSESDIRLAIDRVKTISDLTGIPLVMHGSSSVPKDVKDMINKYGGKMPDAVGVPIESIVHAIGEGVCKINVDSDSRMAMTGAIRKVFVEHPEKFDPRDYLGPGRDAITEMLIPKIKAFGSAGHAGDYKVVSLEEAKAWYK
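40 nM FBPA preincubated 10 min at RT with compound (up to 57.5 uM final), then substrate plus GAPDH/TPI/NAD/arsenate coupling and diaphorase/resazurin added. Fluorescence read after 20 min at RT, 525/598 nm.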
Sm TGR inh – qHTS Assay for the Inhibitors of Schistosoma Mansoni Peroxiredoxins | Potency, µM (doses to about 114 µM), for inactives: at the top dose activity change, negative = inhibition, usual class: inhibitors | purified TGR, DTNB reduction, TNB absorbance 405 nm | AID 485364, 2010 | 360,000 compounds, 3% hits | Schistosoma mansoni thioredoxin glutathione reductase (TGR), Q962Y6; further: potency means the concentration at half of the fitted maximal effect; nearly all actives have a fitted effect of over 60% in size
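TGR 20 nM + NADPH 100 uM (dispensed conc.), cpd preinc 15 min RT; start with NADPH (500 uM addition) then DTNB (15 mM addition). Kinetic TNB absorbance, 405 nm filter. Four-parameter Hill fit across titration.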
Pf growth 48h – Primary qHTS for delayed death inhibitors of the malarial parasite plastid, 48 hour incubation | 310,000 compounds, 5.9% hits | Potency, µM (series often up to 28.7 µM), for inactives: top-dose activity change, negative = inhibition, usual class: inhibitors | P. falciparum luciferase growth in erythrocytes, 48 h | AID 504832, 2011; further: potency means the concentration at half of the fitted maximal effect
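First compound was added to culture medium, then infected red cells at 0.1% parasitemia and 2% hematocrit (final). After incubation at 37 C under 5% CO2, luciferase detection reagent was dispensed and light output recorded.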
Giardia growth – qHTS Assay for Inhibitors of Fructose-1,6-bisphosphate Aldolase from Giardia Lamblia: Giardia lamblia growth inhibition | shares compounds with Giardia FBPA inh-1 | Potency, µM (titrated, usually from 57.5 µM), for the others: at the top dose activity change, negative = inhibition, usual class: inhibitors | 1,500 compounds, 5% hits | Giardia lamblia trophozoite growth inhibition;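 further: potency means the concentration at half of the fitted maximal effect; trophozoites exposed to compound for 48 h at 37 °C; nearly all actives have a fitted effect of over 70% in size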
Mammal cell tox – qHTS Assay for Inhibitors of Fructose-1,6-bisphosphate Aldolase from Giardia Lamblia: Mammalian cellular toxicity. mammalian cell viability counter-screen, qHTS. Potency, µM (series often up to 57.5 µM), for inactives: at the top dose viability change, negative = toxicity, usual class: inhibitors. 1,500 compounds, 4% hits. shares compounds with Giardia FBPA inh-1;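 further: Chinese hamster ovary cells used as mammalian cytotoxicity surrogate; viability measured as cellular ATP by luminescence; potency means the concentration at half of the fitted maximal effect; compound exposure lasted 48 h before reading; nearly all actives have a fitted effect of over 60% in size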
Giardia FBPA inh-2 – qHTS Assay for Inhibitors of Fructose-1,6-bisphosphate Aldolase from Giardia Lamblia: Primary screen confirmation; shares compounds with Giardia FBPA inh-1; purified Giardia aldolase enzyme activity, qHTS; Potency, µM (highest dose often 57.5 µM), inactives show at the highest dose activity change, negative = inhibition, most hits filed as inhibitors; 1,500 compounds, 5% hits; further: potency means the concentration at half of the fitted maximal effect; nearly all actives have a fitted effect of over 45% in size
Rabbit FBPA inh – qHTS Assay for Inhibitors of Fructose-1,6-bisphosphate Aldolase from Giardia Lamblia: Rabbit FBPA Selectivity | 1,500 compounds, 4% hits | Potency, µM (doses to about 57.5 µM), without a hit: at the highest dose activity, negative = inhibition, actives largely listed as inhibitors | shares compounds with Giardia FBPA inh-1 | Rabbit muscle FBPA enzyme inhibition, selectivity counter-screen; further: potency means the concentration at half of the fitted maximal effect; nearly all actives have a fitted effect of over 60% in size
Target sequence (P00883 whole entry, looked up): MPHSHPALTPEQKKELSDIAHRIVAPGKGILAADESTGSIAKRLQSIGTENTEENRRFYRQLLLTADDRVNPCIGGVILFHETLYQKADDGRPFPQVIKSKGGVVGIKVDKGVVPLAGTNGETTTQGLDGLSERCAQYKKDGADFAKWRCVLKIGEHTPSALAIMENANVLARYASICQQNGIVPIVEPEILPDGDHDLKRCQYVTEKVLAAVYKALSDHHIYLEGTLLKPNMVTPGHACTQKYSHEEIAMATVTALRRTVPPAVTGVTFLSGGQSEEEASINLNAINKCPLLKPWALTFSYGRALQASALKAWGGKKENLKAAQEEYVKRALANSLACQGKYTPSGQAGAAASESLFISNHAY
GAPDH coupling – qHTS Assay for Inhibitors of Fructose-1,6-bisphosphate Aldolase from Giardia Lamblia: Coupling assay counterscreen confirmation. 1,500 compounds, 6% hits. Potency, µM (top dose mostly 57.5 µM), inactives show at the top dose activity change, negative = inhibition, usual class: inhibitors. AID 2795, 2010. GAPDH coupling enzyme counterscreen, biochemical, qHTS. shares compounds with Giardia FBPA inh-1; further: potency means the concentration at half of the fitted maximal effect; nearly all actives have a fitted effect of over 55% in size
* hit, by the source's call; u = inconclusive; x = no result shown; [ ] = dose if it differs, or a comment. Unless noted, the call rests on the fitted dose curve; in most records, active means well fitted curve in the direction sought with a large enough effect; inconclusive means small, poorly fitted or top-dose-only effect, or another doubt; inactive means no such curve, though single readings can be large; an effect the other way counts as inactive or inconclusive. On the % scale 0 is the no-effect control and ±100 the full control effect.

SMILES	HCMV inh	Pf growth 96h	Giardia FBPA inh-1	Sm TGR inh	Pf growth 48h	Giardia growth	Mammal cell tox	Giardia FBPA inh-2	Rabbit FBPA inh	GAPDH coupling
CCc1cc(=O)oc2cc(C)cc(OC(C)C(=O)NCCN3CCOCC3)c12 (centres undefined)	86.0	u	x	-11.3%	u	x	x	x	x	x
COc1cccc(N2CCN(C(=O)c3cccc(S(=O)(=O)N4CCCC4)c3)CC2)c1	-10.5	x	x	x	x	x	x	x	x	x
Nc1c2c(nc3sc4c(c13)CCCCC4)CCCCC2	-15.5	109.1%	-0.3%	2.8%	150.8%	x	x	x	x	x
CCC(=O)Nc1sc2c(c1C(=O)OC)CCN(Cc1ccccc1)C2	9.4	-4.1%	12.6µM*	-22.8%	u	-4.2%	-20.9%	-6.5%	1.4%	-22.1%
CCCC(C(=O)NC1CCCC1)N(C(=O)Cn1nnc(-c2ccc(C)o2)n1)C1CCCC1 (centres undefined)	8.1	x	0.4%	4.3%[11.4 µM]	x	x	x	x	x	x
CN1CCc2c(sc(NC(=O)c3cc(Cl)sc3Cl)c2C(N)=O)C1	2.5	u	31.6µM*	-20.6%	u	-65.0%	u	3.7%	2.2%	0.4%
CCOCCCn1c(SCC(=O)Nc2ccc3[nH]c(=O)[nH]c3c2)nc2ccccc2c1=O	-8.3	11.6%	x	-12.6%	11.8%	x	x	x	x	x
COc1ccc(-n2c(=S)[nH]c3[nH]ncc3c2=O)cc1	18.8	84.6%	17.7µM*	16.0%	29.5%	-11.3%[10.4 µM]	7.2%	0.8%	2.7%	9.5%
Cc1ccccc1C(=O)c1cccn1CC(=O)NCCCN1CCc2ccccc2C1	-18.8	32.1%	15.8µM*	-19.9%	u	u	-11.7%	8.7%	10.0%	5.9%
O=C(NCc1ccccc1Cl)C1CCCN(C(=O)c2cnn(-c3ccc(F)cc3)c2-n2cccc2)C1 (centres undefined)	-12.1	x	x	1.4%	x	x	x	x	x	x
COc1ccc(CCNCc2cc(C)n(-c3ccc(OC)cc3)c2C)cc1	16.0	u	14.1µM*	50.1µM*	u	6.3%[10.4 µM]	-1.8%	6.4%	-5.4%	1.4%
O=S(=O)(/N=C(/NC(=S)Nc1ccccc1)c1ccccc1)c1ccc(Cl)cc1	20.6	u	17.8µM*	u	171.8%	u	10.0%	3.8%	11.8%	18.4%
CCc1ccc(C(=O)c2cn(CC(=O)Nc3ccc4c(c3)OCO4)c3ccc(F)cc3c2=O)cc1	-11.4	x	x	-7.2%	x	x	x	x	x	x
Cc1ccc(C2C(C#N)=C(N)OC3=C2C(=O)CCC3)s1 (centres undefined)	13.1	42.1%	-13.5%	24.4%	-4.9%	x	x	x	x	x
Nc1ccc(Oc2ccc3c(c2)C(=O)N(CC2CCCO2)C3=O)cc1 (centres undefined)	57.9	68.0%	5.5%	4.5%	u	x	x	x	x	x
CCN1CCc2c(sc(NC(=O)C3CCCCC3)c2C(=O)OC)C1	-6.3	u	17.8µM*	-4.9%	3.6%	-15.6%	-10.8%	4.6%	13.2%	5.7%
CC(C)N1CCc2c(sc(NC(=O)Cc3ccccc3)c2C(N)=O)C1	-1.7	u	12.6µM*	-1.5%	u	u	10.6%	9.0%	8.4%	9.5%
COc1cc(SC)ccc1C(=O)Nc1ccccn1	44.9	394.7%	-11.5%	3.6%	190.1%	x	x	x	x	x
CC1CCc2cc(F)cc3c(O)c(C(=O)NCC4CCCO4)c(=O)n1c23 (centres undefined)	-29.4	-11.5%	u	4.5%	x	x	x	x	x	x
O=C(c1ccc2c(c1)OCO2)N1CCN(c2ccc(Cl)cc2)CC1	-35.2	u	1.6%	0.0%	-6.7%	x	x	x	x	x
C[C@@H]1C=C(C(=O)N2CCN(Cc3ccccc3)CC2)O[C@H](OCc2ccc(CO)cc2)C1	3.7	-3.2%	7.3%	-34.6%	2.0%	x	x	x	x	x
O=CN1CCN(C(=S)NC(=O)c2ccc(Cl)cc2)CC1	-2.2	8.8%	10µM*	-16.0%	-1.7%	-5.0%[38.3 µM]	9.9%	1.5%	5.5%	-6.7%
CC(=O)c1ccc(OCc2cc(C(=O)N3CCOCC3)no2)cc1	152.9	u	-0.7%	0.4%	46.5%	x	x	x	x	x
COc1ccc(CN2CCN(C(=O)c3ccc(S(=O)(=O)NCc4ccco4)cc3)CC2)cc1F	u	-29.0%	x	-5.7%	u	x	x	x	x	x
Cc1ccsc1C1C(C#N)=C(N)OC2=C1C(=O)CCC2 (centres undefined)	12.4	u	17.7µM*	-2.1%[57.1 µM]	2.5%	36.5%	17.3%	-26.6%	-29.7%	u
O[N+]1=CC=CCC1=S.On1ccccc1=S.[Zn]	x	x	0.5µM*	x	x	10µM*	2.82µM*	u	u	u
CCc1nc(C)ccc1OCC(=O)NCCCN(C)C	14.9	-3.5%	12.6µM*	9.5%	12.9%	12.6%[10.4 µM]	-0.8%	-1.5%	6.4%	-14.9%
COc1cccc(OC)c1C(=O)Nc1sc2c(c1C(N)=O)CCN(Cc1ccccc1)C2	-6.9	u	12.6µM*	-14.8%	u	-54.2%	-5.9%	-1.7%	14.7%	-10.1%
COc1cc(C)c(N)cc1C(C)C	-0.4	x	-25.6%	-23.5%	3.5%	x	x	x	x	x
